Screening results: PubChem BioAssay, National Center for Advancing Translational Sciences (NCATS)
This is a sample that favours compounds with a hit; in the whole collection about 8.1% have one here.
MCF10A rerep – induces DNA re-replication in MCF 10a normal breast cells; MCF 10A DNA re-replication, Hoechst nuclear intensity, 48 h; Potency, µM (doses to about 46.1 µM), without a hit: top-dose activity, positive = re-replication, usual class: activators; actives 2.9% (n = 350,000); AID 624296; also: % of control where 0% means no effect; nearly all actives have a fitted effect of over 50% in size
SW480 rereplic – inducers of DNA re-replication in SW480 colon cancer cells. Potency, µM (highest dose often 46.1 µM), for the others: at the top dose re-replication activation, hits mostly activators. actives 1.8% (n = 340,000). SW480 DNA re-replication, Hoechst DNA content imaging, 48 h; also: % of control where 0% means no effect; nearly all actives have a fitted effect of over 55% in size
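250 cells/well; 23 nL cpd via pin tool; 48 hr, 37 C, 5% CO2; Hoechst 40 min; imager read of total nuclear intensity, ex 405/em 500-530 nm.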
KB-3-1 cytotox – KB-3-1 parental cell cytotoxicity; KB-3-1 viability, CellTiter-Glo ATP luminescence, 72 h; Potency, µM (highest dose often 46.1 µM), usual class: cytotoxic; actives 1.4% (n = 400,000); AID 1347075; also: % is scaled to controls: 0 for no effect and ±100 for the full control effect; nearly all actives have a fitted effect of over 60% in size
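Screening of KB-3-1 cells (DMEM, 10% FBS, phenol-red free) ran from lowest to highest compound concentration; after 72 h at 37 °C viability was read luminescently and curves fitted.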
ELG1 DNA repair – inhibitors of ELG1-dependent DNA repair in HEK293T cells; Potency, µM (highest dose often 46.1 µM), inactives show at the top dose activity change, negative = inhibition, actives largely listed as inhibitors; AID 504467; HEK293T ELG1-luciferase reporter, luminescence, 16 h; DNA damage induced by 5-fluorouridine; actives 2.3% (n = 330,000); also: % is scaled to controls: 0 for no effect and ±100 for the full control effect; nearly all actives have a fitted effect of over 55% in size
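HEK293T cells expressing luciferase-tagged ELG1 (2,000/well) received 5-Fluorouridine plus compound or DMSO for 16 hr at 37 °C. Luciferase was read by ONE-Glo luminescence after 30 min at room temperature.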
KB-V1 cytotox – kills drug-selected multidrug resistant KB-V1 cells | KB-V1 MDR cells viability, CellTiter-Glo, 72 h | Potency, µM (titrated, usually from 46.1 µM), most hits filed as cytotoxic | actives 3.4% (n = 400,000); also: % is scaled to controls: 0 for no effect and ±100 for the full control effect; nearly all actives have a fitted effect of over 60% in size
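Drug-selected KB-V1 cells, grown in DMEM lacking phenol red with 10% FBS, receive compound titrations; after three days at 37 degrees C, surviving cell ATP is quantified by CellTiter-Glo luminescence and responses normalized and curve-fitted.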
Starred values were filed as active, the others as inactive; i = inactive; ? = inconclusive; . = not tested or not shown; [ ] = dose if it differs, or a comment. Calls follow the shape of the dose curve; as a rule, active = well fitted curve in the direction sought with a large enough effect; inconclusive = small, poorly fitted or top-dose-only effect, or another doubt; inactive = no such curve, though single readings can be large; an effect the other way counts as inactive or inconclusive. Potency is read from the fitted curve at half-maximal effect.

SMILES	MCF10A rerep	SW480 rereplic	KB-3-1 cytotox	ELG1 DNA repair	KB-V1 cytotox
COc1cc(C(O)c2nc(-c3cccc(C#N)c3)cs2)ccc1F (stereo not given)	.	.	i	.	i
CCC(=O)N1CCCC(C)(C(=O)Nc2ccc(OC(F)F)cc2)C1 (stereo not given)	.	.	i	.	i
COc1ccc(NC(=O)CSc2n[nH]c(=O)n2C2CC2)cc1OC	-1.0%	-10.7%	i	20.5%	i
Oc1[nH]c2ccccc2c1N=Nc1ncnc2c1oc1ccccc12	.	.	.	14.6%	.
CC[n+]1c(/C=C2\Sc3ccccc3N2C)ccc2cccc(C)c21	-6.1%	-10.3%	0.461µM*	?	16.4µM*
COc1ccc(CCN(Cc2cccs2)S(=O)(=O)c2ccc(-n3cnnn3)c(OC)c2)cc1OC	-9.5%	-0.2%	i	?	2.59µM*
Cc1c(C(=O)Nc2nccs2)oc2ccc(F)cc12	-3.3%	1.6%	i	?	i
Cc1nn(Cc2ccccc2)c(Cl)c1/C=C/C(=O)OC(C(=O)NC(N)=O)C(C)C (stereo not given)	6.51µM*	-39.1%	i	?	i
Cc1cc(C)cc(N=Cc2ccc([N+](=O)[O-])s2)c1	20.6µM*	3.66µM*	?	?	?
O=C(N/N=C/c1cc(Cl)cc([N+](=O)[O-])c1O)c1cccc(S(=O)(=O)N2CCOCC2)c1	12.7%	0.1%	?	-29.4%	?
CCOCCCNC(=O)CN1C(=O)/C(=C/c2ccccc2C)Sc2ccccc21	-1.8%	?	?	?	i
COc1ccc2oc(=O)cc(-c3cc4cccc(OC)c4o3)c2c1	-3.2%	1.4%	i	3.6%	i
N#CCn1c2ccccc2c2nc3ccccc3nc21	?	?	i	26.5%	i
O=C(N/N=C/c1ccc(Br)s1)c1ccncc1	?	10.3µM*	i	?	i
Cc1cccc(NC(=O)C2(c3cccs3)CCOCC2)n1	-3.3%	-53.8%	i	9.8%	16.4µM*
CC(=O)c1ccc(N2CCN(C(=O)COc3ccc4c(c3)CCC4)CC2)cc1	-31.5%	-5.8%	i	3.0%	i
Cc1cccc(OCCNC(=O)CCNS(=O)(=O)c2ccc3ccccc3c2)c1	14.0%	-1.1%	i	?	18.4µM*
O=C(Nc1cccc(-n2cnnn2)c1)C1CCCN(Cc2cccc(C(F)(F)F)c2)C1 (stereo not given)	?	?	i	?	?
c1ccc(CCc2nc3ccccc3[nH]2)cc1	-0.5%	0.1%	i	?	i
Cc1cc(S(=O)(=O)N2CCCOC2CNC(=O)C(=O)NCc2ccco2)ccc1F (stereo not given)	8.2µM*	?	i	-26.5%	?
CCCCC(O)(c1ccc(CC)cc1)C(CN1CCOCC1)c1ccccc1 (stereo not given)	?	?	16.4µM*	?	i
Brc1ccc(-c2ccc(/C=N/Nc3nc(N4CCOCC4)nc(N4CCOCC4)n3)o2)cc1	5.4%	?	i	5.8µM*	i
O=C(NCC1CCCO1)/C(=C/c1cn(-c2ccccc2)nc1-c1cccnc1)NC(=O)c1ccccc1 (stereo not given)	1.6%	8.8%	i	20.6µM*	i
COc1cccc(C2=NOC(C(=O)Nc3cc(C)nn3-c3ccccc3)C2)c1OC (stereo not given)	3.0%	16.4%	?	23.1µM*	?
COc1ccc(NC(=O)CN2C(=O)C(C)Oc3ccccc32)cc1OC (stereo not given)	-2.7%	-10.4%	i	-1.5%	i
SMILES	MCF10A rerep	SW480 rereplic	KB-3-1 cytotox	ELG1 DNA repair	KB-V1 cytotox
Cc1ccc(C)c(C(=O)COc2ccccc2[N+](=O)[O-])c1	?	?	i	2.4%	i
CCC(=O)OCC(=O)c1cc(C)n(-c2ccc(Br)cc2)c1C	-6.0%	0.4%	?	-5.5%	14.6µM*
CCc1ccc(C(=O)Nc2ccc(OC)c(S(=O)(=O)N3CCOCC3)c2)cc1	16.4%	-0.8%	i	?	9.2µM*
Cc1cc(C(F)F)n2nc(C(=O)Nc3sc4c(c3C#N)CCC4)nc2n1	-33.6%	14.9%	i	-2.9%	20.6µM*
Clc1ccc(CNc2ncccn2)cc1	-8.0%	-6.3%	i	?	?
Cc1ccc(CCNC(=O)CCNS(=O)(=O)c2ccc3c(c2)oc(=O)n3C)cc1	-20.0%	-3.6%	i	-13.0%	i
CCN1C(=O)/C(=C\c2ccncc2)SC1=Nc1ccc(C)c(C)c1	?	-1.0%	?	?	14.6µM*
Cc1cc2c(cc1C)N(C(=O)CCl)CCN2C(=O)CCl	4.61µM*	3.66µM*	14.6µM*	.	7.31µM*
CCCS(=O)(=O)NC(=O)C1(C)CCCN(C(=O)c2ccc(F)cc2Cl)C1 (stereo not given)	.	.	i	.	i
Cc1cc(C(=O)N[C@H](c2ccccc2)[C@@]2(C)C[C@@H]2[C@@H](C)C(=O)Nc2ccc3ccccc3c2)n(C)n1	?	14.6µM*	?	?	?
O=C(c1ccco1)N1CCN(C(=O)c2sccc2-c2ccccc2)CC1	12.1%	12.3%	i	-0.9%	11.6µM*
CCOC(=O)c1ccc2c(c1)nc(SCC(=O)c1cc3ccccc3o1)n2CC	?	-1.5%	i	?	18.4µM*
CC1(C(=O)O)CCN1C(=O)c1cccnc1Oc1ccccc1 (stereo not given)	.	.	i	.	i
COc1ccccc1OCCNC(=O)Cc1ccc(S(=O)(=O)N2CCOCC2)s1	-0.9%	?	i	7.0%	?
COc1cccc(-c2cc(C(F)(F)F)c(C#N)c(=O)[nH]2)c1	18.4µM*	2.0%	i	3.6%	i
Cc1ccc(NC(=O)CCNS(=O)(=O)c2ccc(Br)cc2)cc1S(=O)(=O)N1CCOCC1	7.5%	-1.0%	i	-4.4%	i
Cc1ccc2[nH]c3c(c2c1)CCCC3C(N)=O (stereo not given)	18.0%	12.9%	i	8.5%	i
COc1ccc(NC(=O)c2cc3c(=O)n(C)c4cc(Cl)ccc4c3s2)cc1Cl	.	.	i	.	i
Cc1cccc(C)c1NC(=O)CCN1C(=O)C2C3CCC(C3)C2C1=O (stereo not given)	0.2%	-12.5%	i	-1.3%	i
COc1cccc(C(=O)C2CN(c3ccccc3)CC2c2ccc(Cl)cc2)c1 (stereo not given)	25.9%	?	i	12.2%	16.4µM*
CSc1cccc(CN2CCCC(C(=O)Nc3cccc(-n4cccn4)c3)C2)c1 (stereo not given)	?	16.4µM*	.	29.6%	.
COC(=O)c1cc(S(=O)(=O)N2CCN(c3ccc([N+](=O)[O-])cc3)CC2)c[nH]1	3.5%	?	i	16.4µM*	i
Cc1ccc(C(=O)COc2nc(C)cc(C)c2C#N)cc1	?	?	i	-3.0%	10.3µM*
